Test [1] is described as follows: Wnt pathway potentiators raising nuclear beta-catenin – imaging, WNT3A-conditioned medium, mouse C2C12, NPC library, primary screen (AID 1117326; in the data active means nuclear beta-catenin stimulation mostly above about 4.2%, no sharp cut-off; inactive means mostly below about 10%). To be noted: stronger effect = higher value.
Test [2] is described as follows: stimulators of insulin release from INS-1E, primary screen, cell-based, 5 mM glucose, NPC library (AID 1117329;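 active means compound raises insulin release from rat beta cells at 5 mM glucose, no numeric limit stated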). Conditions: rat INS-1E insulin secretion, at 10 µM, stronger effect = higher value.
The nature of test [3]: growth inhibition of GSK3B-pretreated HCT116 cells – cell-based, CellTiter-Glo, 0.2 to 20 µM (AID 1117336;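 active means compounds lowering colon cancer cell viability after pretreatment blocking the GSK3B kinase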). Conditions: HCT116 viability after GSK3B inhibitor, at 20 µM, stronger effect = higher value. In general terms: ATP-based viability assays read luminescence as a measure of living cells.
Test [4] is described as follows: inhibition of endothelial tube formation, primary screen, imaging, VEGF stimulated, CD31 staining, tube area, NPC library (AID 1117340). To be noted: VEGF-stimulated ADSC/ECFC co-culture, at 10 µM, stronger effect = higher value.
A short description of test [5]: GLP1 release stimulators, primary, NCI-H716, NPC library (AID 1117341;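 active means compound raises GLP1 secretion from the human gut endocrine cells, with no numeric limit stated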). To be noted: NCI-H716 cells, at 10 µM, stronger effect = higher value.
Test [6] in a line: HCT116 colon cancer cell growth inhibition, primary screen, CellTiter-Glo luminescence, NPC library (AID 1117342;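 active means compounds that lower survival of HCT116 colon cancer cells in the luminescence readout, no numeric limit stated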). To be noted: at 20 µM (top of the series).
A short description of test [7]: reduced SW480 viability measured with CellTiter-Glo, NPC library, primary (AID 1117343;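 active means compounds that lower viability of the colon cancer cells in the luminescence readout, with no numeric limit stated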). To be noted: CellTiter-Glo luminescence; at 20 µM (top of the series) unless noted.
Test [8] in a line: NPC library primary testing for decreased DLD-1 cell viability via CellTiter-Glo (AID 1117346;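 active means compounds that lower survival of DLD-1 colon cancer cells in the luminescence readout, no cutoff given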). To be noted: DLD-1 viability, CellTiter-Glo luminescence; at 20 µM (top of the series).
In test [9] the target is NAD(+) hydrolase SARM1 (Homo sapiens) (UniProt Q6SZW1). The test is described as follows: blocking NAD cleavage by SARM1 SAM-TIR – cell lysate, NAD-Glo luminescence (AID 1508614;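 active means compound whose remaining NAD level is above about 45 nM, limit read from the data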). To be noted: SAM-TIR HEK293T lysate NADase, at 1 µM, stronger effect = higher value.
NAD(+) hydrolase SARM1 (Homo sapiens), sequence (Q6SZW1 whole entry, looked up): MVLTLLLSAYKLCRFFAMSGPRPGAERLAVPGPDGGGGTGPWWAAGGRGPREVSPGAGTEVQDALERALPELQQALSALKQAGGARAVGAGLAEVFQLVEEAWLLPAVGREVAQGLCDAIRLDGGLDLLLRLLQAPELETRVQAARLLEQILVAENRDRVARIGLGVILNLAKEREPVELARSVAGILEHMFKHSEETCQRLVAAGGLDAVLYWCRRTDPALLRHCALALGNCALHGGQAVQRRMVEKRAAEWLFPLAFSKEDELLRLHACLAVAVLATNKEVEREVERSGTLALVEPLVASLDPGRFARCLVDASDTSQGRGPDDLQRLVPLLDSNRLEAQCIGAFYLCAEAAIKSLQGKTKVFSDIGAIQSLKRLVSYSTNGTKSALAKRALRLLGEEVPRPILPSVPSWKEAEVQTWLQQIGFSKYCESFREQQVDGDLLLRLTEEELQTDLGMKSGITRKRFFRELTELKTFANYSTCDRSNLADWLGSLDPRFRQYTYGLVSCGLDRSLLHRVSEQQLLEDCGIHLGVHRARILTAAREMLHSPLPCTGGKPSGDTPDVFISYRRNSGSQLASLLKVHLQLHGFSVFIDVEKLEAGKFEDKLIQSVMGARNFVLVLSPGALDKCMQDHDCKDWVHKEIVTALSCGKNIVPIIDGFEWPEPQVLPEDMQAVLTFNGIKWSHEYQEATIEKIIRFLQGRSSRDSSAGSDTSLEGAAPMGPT
The nature of test [10]: MELAS cybrid and Rieske KO viability enhancers – cell-based, MELAS cybrids, Rieske KO mouse fibroblasts, CellTiter-Glo, primary screen (AID 1508586;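 active means mean z-score across replicates of 1.96 or higher in either the MELAS or the Rieske mutant cell line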;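 further: z relative to plate mean and SD of compound and empty wells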). Conditions: low glucose.
The target in test [11] is Mitogen-activated protein kinase 7 (Homo sapiens) (UniProt Q13164). Kind of test: Gal4-ERK5 driven luciferase induction – cell-based, HTS, primary screen (AID 1508626;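 active means luciferase signal above three times the same-plate solvent-only control wells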;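 further: luciferase driven by Gal4-ERK5 fusion binding five Gal4 sites before minimal TATA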). Conditions: HeLa Gal4-ERK5 transactivation, 18 h, at 5 µM, stronger effect = higher value.
Mitogen-activated protein kinase 7 (Homo sapiens), sequence (Q13164 whole entry, looked up, the tested form may be a part): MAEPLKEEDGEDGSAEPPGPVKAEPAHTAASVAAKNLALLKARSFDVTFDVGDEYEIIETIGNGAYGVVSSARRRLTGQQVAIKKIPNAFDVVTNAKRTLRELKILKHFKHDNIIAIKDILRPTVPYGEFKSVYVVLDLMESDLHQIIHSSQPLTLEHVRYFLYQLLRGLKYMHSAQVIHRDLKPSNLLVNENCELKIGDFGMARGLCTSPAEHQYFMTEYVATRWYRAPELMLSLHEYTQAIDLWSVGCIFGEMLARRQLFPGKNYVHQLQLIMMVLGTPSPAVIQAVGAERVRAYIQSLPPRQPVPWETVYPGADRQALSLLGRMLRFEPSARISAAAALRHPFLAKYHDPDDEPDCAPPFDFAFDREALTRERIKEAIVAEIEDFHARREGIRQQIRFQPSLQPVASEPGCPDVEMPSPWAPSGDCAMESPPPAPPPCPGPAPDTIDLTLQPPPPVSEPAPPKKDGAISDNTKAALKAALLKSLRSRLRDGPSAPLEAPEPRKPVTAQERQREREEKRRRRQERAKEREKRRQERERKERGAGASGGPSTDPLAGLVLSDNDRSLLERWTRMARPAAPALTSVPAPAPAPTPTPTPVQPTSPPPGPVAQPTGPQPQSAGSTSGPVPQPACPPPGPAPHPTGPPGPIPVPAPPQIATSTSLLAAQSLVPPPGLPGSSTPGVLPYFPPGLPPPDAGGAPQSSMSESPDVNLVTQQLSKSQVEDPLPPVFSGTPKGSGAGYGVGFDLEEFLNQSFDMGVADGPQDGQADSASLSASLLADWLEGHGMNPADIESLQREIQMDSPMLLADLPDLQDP
Test [12] is described as follows: P. berghei load reduction in hepatocytes – cell-based, HepG2, luciferase luminescence, HepG2 viability, primary screen (AID 624349; in the data active means parasite load remaining mostly below about 12%, no sharp cut-off; inactive means mostly above about 10%;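 further: 100% = mean of DMSO negative control wells on the same plate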). Conditions: P. berghei liver stage in HepG2, luciferase luminescence, concentration not given here; parasite load remaining: stronger effect = lower value; viability: measured here: HepG2 viability without parasites.
The mark [13] stands for this setting: MELAS cybrid survival, CellTiter-Glo 48 h, stronger effect = higher value.
The mark [14] stands for this setting: Rieske KO mouse fibroblast survival, CellTiter-Glo 72 h.

The source made the active and inactive calls.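 How the source made its calls, unless noted: active means compound that reduces growth-factor-driven endothelial tube area in a mixed cell culture, no cutoff stated; inactive means the rest.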

With `CCCCC(CC)COC(=O)c1ccccc1O` (stereo not given), the nuclear beta-catenin stimulation was -0.1% (inactive) in [1] (at 10 µM) and -0.3% in test [1] (stimulation, at 2 µM). The insulin secretion stimulation in [2] was -2% (inactive). For the same compound, the viability decrease in test [3] is 9.8% (inactive). For the same compound, the tube area decrease in test [4] is -7.3% (inactive). The GLP1 secretion stimulation in test [5] is 1.9% (inactive). Also, the inhibition of viability in test [6] was 2.2% (inactive). The viability decrease (inhibition) was 50.1% (active) in [7] and 14.3% (inactive) in test [8]. The remaining NAD in [9] is 10 nM (inactive).
Take `O=C(NCCCN1CCOCC1)c1ccc(Cl)cc1`: the nuclear beta-catenin stimulation in test [1] (at 10 µM) was 0.6% (inactive); in test [1] (stimulation, at 2 µM), 1%. The insulin secretion stimulation in test [2] is 1.5% (inactive). In addition, the viability decrease in test [3] is 1.5% (inactive). Moreover, the tube area decrease in test [4] is 12.7% (inactive). The GLP1 secretion stimulation in test [5] was -0.3% (inactive). For the same compound, the inhibition of viability in test [6] is 0% (inactive). Besides, the viability decrease (inhibition) in test [7] is 18.6% (inactive); in test [8] it was 1.05% (inactive). The remaining NAD in test [9] is 10 nM (inactive).
Regarding `NC(=O)N[C@@H](CCC(=O)O)C(=O)O`, the nuclear beta-catenin stimulation is -0.1% (inactive) in test [1] (at 10 µM) and -1% in test [1] (stimulation, at 2 µM). In test [2], the insulin secretion stimulation was 0.3% (inactive). The viability decrease in test [3] is 11.1% (inactive). Also, the tube area decrease in test [4] is -22.3% (inactive). In test [5], the GLP1 secretion stimulation was -2.5% (inactive). Also, the inhibition of viability in test [6] was 4.1% (inactive). Besides, the viability decrease (inhibition) was -6.5% (inactive) in test [7] and 1% (inactive) in test [8]. In [9], the remaining NAD is 10 nM (inactive).
Turning to `O=C(CCCl)NCCc1ccccc1`, the nuclear beta-catenin stimulation in test [1] (at 10 µM) is -0.5% (inactive); in [1] (stimulation, at 2 µM), 0.2%. Also, in [2], the insulin secretion stimulation was 1.5% (inactive). In test [3], the viability decrease was -9.9% (inactive). For the same compound, the tube area decrease in [4] is -1.9% (inactive). Moreover, the GLP1 secretion stimulation in [5] is -1.9% (inactive). Besides, the inhibition of viability in [6] is -2.8% (inactive). The viability decrease (inhibition) was -1.5% (inactive) in test [7] and -7.5% (active) in test [8]. The remaining NAD in test [9] is 10 nM (inactive).
With `COc1ccc(-n2nc(CCC(=O)N(C)O)cc2-c2ccc(Cl)cc2)cc1`, the nuclear beta-catenin stimulation in test [1] (at 10 µM) was 0.6% (inactive); in test [1] (stimulation, at 2 µM), 0.2%. Further, the insulin secretion stimulation in test [2] was 2.7% (inactive). In addition, the viability decrease in test [3] is 91.8% (active). In addition, the tube area decrease in test [4] is 19.2% (inactive). In test [5], the GLP1 secretion stimulation was 9.1% (inactive). Moreover, the inhibition of viability in test [6] was 94.4% (active). For the same compound, the viability decrease (inhibition) in test [7] was 130% (active); in [8], 102% (active). In test [9], the remaining NAD is 10 nM (inactive).
As for `CCOC(=O)[C@@](C)(N)Cc1ccc(O)c(O)c1`, the nuclear beta-catenin stimulation in test [1] (at 10 µM) was 0.6% (inactive); in test [1] (stimulation, at 2 µM), -0.5%. For the same compound, the insulin secretion stimulation in [2] was 2.8% (inactive). Moreover, the viability decrease in [3] was 37.5% (inactive). For the same compound, the tube area decrease in [4] was -1.8% (inactive). Further, in [5], the GLP1 secretion stimulation was -2.3% (inactive). Besides, the inhibition of viability in test [6] is 20% (inactive). The viability decrease (inhibition) was 65% (active) in [7] and 17.2% (inactive) in test [8]. In addition, the z-score was -1.64 (inactive) in test [10] (setting [13]) and -0.614 in test [10] (setting [14]). Also, the luciferase signal in test [11] is 92 AU (inactive).
By viability is commonly meant a per cent measure of how many cells are alive, often set against a control. Consider `O=P(O)(O)C(Cl)(Cl)P(=O)(O)O`, for which the parasite load remaining in [12] was 33.9% (inactive). Further, the viability in test [12] came out at 100%. In addition, the nuclear beta-catenin stimulation in test [1] (at 10 µM) was 1% (inactive); in [1] (stimulation, at 2 µM), 0.9%. Moreover, the insulin secretion stimulation in [2] is 5.1% (inactive). Further, the viability decrease in [3] is -1.2% (inactive). The tube area decrease in [4] was 26.4% (inactive). For the same compound, in test [5], the GLP1 secretion stimulation is -4.3% (inactive). Besides, in test [6], the inhibition of viability is 11.1% (inactive). Also, the values for the viability decrease (inhibition) in test [7] and in [8] were 26.6% (inactive) and -2.9% (inactive), respectively. In addition, the results for the z-score in test [10] (setting [13]) and in test [10] (setting [14]) were 0.218 (inactive) and -0.285, respectively.
`CCC1C(=O)OCC1Cc1cncn1C` (stereo not given): the nuclear beta-catenin stimulation in [1] (at 10 µM) was 0.7% (inactive); in [1] (stimulation, at 2 µM) it was 20%. The insulin secretion stimulation in [2] was 3.7% (inactive). Besides, the viability decrease in test [3] is 2.7% (inactive). Further, in test [4], the tube area decrease was -1.1% (active). Further, in [5], the GLP1 secretion stimulation was 1.2% (inactive). For the same compound, the inhibition of viability in test [6] was 8.9% (inactive). For the same compound, the viability decrease (inhibition) in test [7] is -14.8% (inactive); in test [8], -20.6% (inactive).
`N#Cc1cc(NC(=O)C(=O)O)c(Cl)c(NC(=O)C(=O)O)c1`: the nuclear beta-catenin stimulation is 3.5% (inactive) in test [1] (at 10 µM) and 1.2% in test [1] (stimulation, at 2 µM). For the same compound, in test [2], the insulin secretion stimulation is 2.2% (inactive). The viability decrease in test [3] is -38.9% (inactive). In addition, the tube area decrease in test [4] is -0.9% (inactive). Moreover, the GLP1 secretion stimulation in test [5] was -0.9% (inactive). Also, in test [6], the inhibition of viability is -4.9% (inactive). In addition, the viability decrease (inhibition) in test [7] was 25.7% (inactive); in test [8], -16.9% (inactive). The z-score in test [10] (setting [13]) is -0.414 (inactive); in [10] (setting [14]), -0.697.
In the case of `Cn1c(=O)c2c(ncn2CC(=O)O)n(C)c1=O`, the nuclear beta-catenin stimulation in test [1] (at 10 µM) was -0.1% (inactive); in [1] (stimulation, at 2 µM) it was -1%. In addition, the insulin secretion stimulation in test [2] is 0.95% (inactive). In [3], the viability decrease is 20.3% (inactive). Also, the tube area decrease in test [4] is -15.7% (inactive). Further, the GLP1 secretion stimulation in test [5] is -0.7% (inactive). The inhibition of viability in test [6] is 12.3% (inactive). In addition, the viability decrease (inhibition) in [7] is 0.4% (inactive); in [8] it was -5.4% (inactive). The z-score was 0.592 (inactive) in test [10] (setting [13]) and 0.00475 in [10] (setting [14]).
Consider `Nc1c[n+](N2CCOCC2)no1`, for which the nuclear beta-catenin stimulation is 0.4% (inactive) in test [1] (at 10 µM) and -0.3% in test [1] (stimulation, at 2 µM). Also, in test [2], the insulin secretion stimulation is -1.7% (inactive). Also, the viability decrease in test [3] was 15.5% (inactive). The tube area decrease in test [4] was -10.8% (inactive). For the same compound, the GLP1 secretion stimulation in test [5] was -2.6% (inactive). Further, the inhibition of viability in [6] was -13.8% (inactive). Besides, the viability decrease (inhibition) in test [7] was 66.6% (active); in test [8] it was 20.6% (inactive).
As to `Cc1cc(CC(C)CC(C)(C)C)n(O)c(=O)c1` (stereo not given), the nuclear beta-catenin stimulation in test [1] (at 10 µM) is 43.5% (active); in test [1] (stimulation, at 2 µM), 50.6%. In addition, the insulin secretion stimulation in test [2] was 2.2% (inactive). The viability decrease in [3] was 94.2% (active). Further, in [4], the tube area decrease is 107% (active). Further, in test [5], the GLP1 secretion stimulation is -0.7% (inactive). Besides, the inhibition of viability in test [6] is 67.2% (active). Moreover, the results for the viability decrease (inhibition) in [7] and in test [8] were 95.7% (active) and 91.5% (active), respectively. Moreover, the remaining NAD in [9] is 10 nM (inactive).
Consider `N[C@@H](Cc1ccc(O)cc1)C(=O)O`, for which the nuclear beta-catenin stimulation was -2% (inactive) in [1] (at 10 µM) and -0.2% in test [1] (stimulation, at 2 µM). Further, the insulin secretion stimulation in [2] was 3.9% (inactive). In test [3], the viability decrease was -7.6% (inactive). Also, the tube area decrease in [4] was 1% (inactive). The GLP1 secretion stimulation in test [5] was 3% (inactive). In test [6], the inhibition of viability is 3.9% (inactive). In addition, the values for the viability decrease (inhibition) in test [7] and in test [8] were -0.8% (inactive) and -0.1% (inactive), respectively. In test [9], the remaining NAD is 10 nM (inactive).

The values are drawn from PubChem BioAssay.
